# Assay results: PubChem BioAssay
# Calls of active or inactive are those of the source.
# How the values were obtained:
# [1] = binders of probe aFSTL3 on microarray, primary screen, stem cell growth factor project, biochemical, small-molecule microarray, fluorescence 635/667 (AID 1064); details: higher = more signal;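 note: measures binding of the biotinylated anti-FSTL3 antibody to printed compounds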
# [2] = binders from COS7 lysate, DM2A8 probe, primary screen, torsin A project, cell lysate, small-molecule microarray, fluorescence 635/667 (AID 1065); details: higher = more signal, COS7 lysate expressing mutant human TOR1A
# [3] = binders of probe aFGF2 on microarray, primary screen, stem cell growth factor project, biochemical, small-molecule microarray, fluorescence 635/667 (AID 1067); details: higher = more signal;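 note: measures binding of biotinylated aFGF2 protein to printed compounds on slides; z-score merges feature fluorescence and signal-to-noise across triplicate slides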
# [4] = binders of probe aFGF10 on microarray, primary screen, stem cell growth factor project, biochemical, small-molecule microarray, fluorescence 635/667 (AID 1071); details: higher = more signal;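 note: score merges 667 nm spot intensity and signal to noise from triplicate slides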
# [5] = molecular target: Neurogenic locus notch homolog protein 2 (Homo sapiens) (UniProt Q04721); experiment: Notch2 binders on small-molecule microarrays, primary screen, biochemical, small-molecule microarray, 635 nm fluorescence, stem cell growth factors (AID 1073); details: Notch2 binding, higher = more signal
# Neurogenic locus notch homolog protein 2 (Homo sapiens), sequence (Q04721 whole entry, looked up, canonical isoform): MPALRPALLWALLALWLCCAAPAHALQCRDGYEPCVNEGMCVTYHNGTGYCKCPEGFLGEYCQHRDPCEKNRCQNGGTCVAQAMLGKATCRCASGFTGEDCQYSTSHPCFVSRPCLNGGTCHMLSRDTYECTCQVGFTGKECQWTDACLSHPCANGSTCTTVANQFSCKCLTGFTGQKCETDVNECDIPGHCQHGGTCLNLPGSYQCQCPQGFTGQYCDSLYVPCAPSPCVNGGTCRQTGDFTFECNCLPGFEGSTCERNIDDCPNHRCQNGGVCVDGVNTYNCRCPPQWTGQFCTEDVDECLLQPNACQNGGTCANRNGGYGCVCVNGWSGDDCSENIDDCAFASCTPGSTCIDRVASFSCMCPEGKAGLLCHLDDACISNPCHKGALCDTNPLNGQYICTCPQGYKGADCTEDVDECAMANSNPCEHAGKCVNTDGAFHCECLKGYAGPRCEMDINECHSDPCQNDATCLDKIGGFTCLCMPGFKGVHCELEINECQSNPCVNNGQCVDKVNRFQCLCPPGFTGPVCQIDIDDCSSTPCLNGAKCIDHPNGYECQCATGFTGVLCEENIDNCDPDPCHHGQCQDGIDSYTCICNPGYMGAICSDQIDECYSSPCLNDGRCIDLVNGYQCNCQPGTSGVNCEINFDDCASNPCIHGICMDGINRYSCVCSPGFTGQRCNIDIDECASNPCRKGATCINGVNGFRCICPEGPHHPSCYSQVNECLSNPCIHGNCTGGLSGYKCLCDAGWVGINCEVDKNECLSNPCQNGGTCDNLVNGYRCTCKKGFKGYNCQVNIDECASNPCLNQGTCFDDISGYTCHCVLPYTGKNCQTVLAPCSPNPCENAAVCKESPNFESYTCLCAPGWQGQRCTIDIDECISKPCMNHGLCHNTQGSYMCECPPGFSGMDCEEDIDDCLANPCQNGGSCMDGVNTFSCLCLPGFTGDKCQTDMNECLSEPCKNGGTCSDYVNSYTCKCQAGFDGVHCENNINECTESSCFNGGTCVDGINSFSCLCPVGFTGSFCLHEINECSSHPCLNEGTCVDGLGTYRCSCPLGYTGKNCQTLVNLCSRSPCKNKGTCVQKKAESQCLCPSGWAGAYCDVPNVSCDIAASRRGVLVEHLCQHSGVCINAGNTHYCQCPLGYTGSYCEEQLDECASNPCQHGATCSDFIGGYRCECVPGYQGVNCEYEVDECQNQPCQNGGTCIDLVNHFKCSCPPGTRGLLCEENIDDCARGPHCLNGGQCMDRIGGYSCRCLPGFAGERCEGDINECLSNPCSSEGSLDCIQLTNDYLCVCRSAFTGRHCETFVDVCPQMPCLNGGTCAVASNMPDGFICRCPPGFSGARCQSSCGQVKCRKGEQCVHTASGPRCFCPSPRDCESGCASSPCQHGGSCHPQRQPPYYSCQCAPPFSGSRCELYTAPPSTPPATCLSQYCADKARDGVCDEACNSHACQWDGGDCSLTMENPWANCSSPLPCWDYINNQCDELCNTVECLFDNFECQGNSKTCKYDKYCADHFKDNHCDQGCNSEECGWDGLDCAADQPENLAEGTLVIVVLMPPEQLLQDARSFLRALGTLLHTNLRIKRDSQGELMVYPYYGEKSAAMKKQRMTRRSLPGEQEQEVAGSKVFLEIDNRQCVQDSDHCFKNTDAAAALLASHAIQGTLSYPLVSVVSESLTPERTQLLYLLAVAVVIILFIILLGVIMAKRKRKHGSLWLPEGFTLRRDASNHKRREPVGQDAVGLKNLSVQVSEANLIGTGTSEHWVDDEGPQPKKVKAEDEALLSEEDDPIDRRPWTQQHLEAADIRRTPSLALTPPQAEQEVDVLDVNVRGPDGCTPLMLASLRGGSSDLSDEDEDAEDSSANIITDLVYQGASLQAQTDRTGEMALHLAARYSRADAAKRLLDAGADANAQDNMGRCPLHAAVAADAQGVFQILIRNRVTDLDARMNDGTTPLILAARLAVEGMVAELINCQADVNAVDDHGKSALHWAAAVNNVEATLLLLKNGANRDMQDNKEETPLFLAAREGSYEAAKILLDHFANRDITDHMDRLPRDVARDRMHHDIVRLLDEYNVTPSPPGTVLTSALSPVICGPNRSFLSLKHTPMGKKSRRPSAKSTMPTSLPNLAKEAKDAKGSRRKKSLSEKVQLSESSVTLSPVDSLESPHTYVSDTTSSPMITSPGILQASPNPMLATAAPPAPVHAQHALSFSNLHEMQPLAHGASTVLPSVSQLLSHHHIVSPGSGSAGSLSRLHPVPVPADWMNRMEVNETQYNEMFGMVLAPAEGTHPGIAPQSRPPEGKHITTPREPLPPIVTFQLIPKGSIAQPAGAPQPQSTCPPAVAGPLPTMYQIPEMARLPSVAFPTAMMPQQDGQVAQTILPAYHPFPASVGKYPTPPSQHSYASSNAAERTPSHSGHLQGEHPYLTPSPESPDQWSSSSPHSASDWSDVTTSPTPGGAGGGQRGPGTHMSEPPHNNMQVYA
# [6] = molecular target: Pro-neuregulin-1, membrane-bound isoform (Homo sapiens) (UniProt Q02297); experiment: NRG1 binders on small-molecule microarrays, primary screen, psychiatric disease protein project, biochemical, small-molecule microarray, fluorescence 635/667 (AID 1075); details: NRG1 binding, 635 nm fluorescence, higher = more signal;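 note: score combines 667 nm spot fluorescence with signal to noise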
# Pro-neuregulin-1, membrane-bound isoform (Homo sapiens), sequence (Q02297 whole entry, looked up, the tested form may be a part, canonical isoform): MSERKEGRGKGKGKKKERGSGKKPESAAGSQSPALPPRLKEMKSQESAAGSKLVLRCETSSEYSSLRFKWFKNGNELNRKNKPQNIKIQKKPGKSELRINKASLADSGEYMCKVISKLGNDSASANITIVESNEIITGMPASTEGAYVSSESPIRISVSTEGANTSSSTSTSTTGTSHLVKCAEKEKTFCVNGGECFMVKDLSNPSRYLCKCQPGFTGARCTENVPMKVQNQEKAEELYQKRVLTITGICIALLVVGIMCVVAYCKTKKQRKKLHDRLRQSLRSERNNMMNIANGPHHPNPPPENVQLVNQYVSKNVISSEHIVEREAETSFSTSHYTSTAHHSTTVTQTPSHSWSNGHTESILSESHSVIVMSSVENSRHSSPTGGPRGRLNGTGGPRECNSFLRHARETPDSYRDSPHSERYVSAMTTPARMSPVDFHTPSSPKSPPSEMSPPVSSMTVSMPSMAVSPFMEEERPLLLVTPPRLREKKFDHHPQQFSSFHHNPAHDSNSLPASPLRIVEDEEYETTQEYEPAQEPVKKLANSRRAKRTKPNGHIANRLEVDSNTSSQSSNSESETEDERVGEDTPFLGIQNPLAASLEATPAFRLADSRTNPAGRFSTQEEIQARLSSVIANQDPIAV
# [7] = system: Neuregulin-1 EGF-like domain; experiment: binders of neuregulin-1 EGF-like domain, primary screen, biochemical, small-molecule microarray, 635 nm fluorescence (AID 1081); details: small-molecule microarray binding, higher = more signal;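 note: binding of the protein to compounds printed on small-molecule microarray slides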
# [8] = FRG1 promoter luciferase signal modulators, primary screen, FRG1 inhibition for FSHD, cell-based, C2C12 myotubes, firefly/Renilla luciferase, luminescence (AID 1084); details: higher = more signal, called active from +8 up or from −8 down
# [9] = binders of probe aFST on microarray, primary screen, stem cell growth factor project, biochemical, small-molecule microarray, fluorescence 635/667 (AID 1086); details: higher = more signal;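 note: score merges 667 nm fluorescence with signal-to-noise of each printed compound spot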
# [10] = binders of probe aHhip on microarray, primary screen, stem cell growth factor project, biochemical, small-molecule microarray, fluorescence 635/667 (AID 1087); details: higher = more signal;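 note: score merges spot fluorescence at 667nm with spot signal to noise ratio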
Compound,composite z-score [1],composite z-score [2],composite z-score [3],composite z-score [4],composite z-score [5],composite z-score [6],composite z-score [7],z-score [8],composite z-score [9],composite z-score [10]
COC(=O)C1=CC(CCCO)=CC(C2CC2)N(C)C=C1C(=O)OC (stereo not given),0.0334,-0.144,-0.101,-0.0269,0.448,2.06,0.935,-0.327 (inactive),-0.308,-0.0994
COC(=O)[C@@]1(Cc2ccc(F)cc2)[C@H]2c3cc(C(=O)N4CCCC4)n(CCc4ccc(O)c(O)c4)c3C[C@H]2CN1C(=O)c1ccccc1,1.41,0.109,0.57,0.146,1.38,2.3,1.29,0.332 (inactive),1.05,2.44
CCCCCCc1nc(C2CC2)cc2c1[Si](C(C)C)(C(C)C)O[C@H]2c1ccccc1,0.0483,0.122,-0.0286,0.698,0.516,-0.37,-0.903,-0.136 (inactive),0.177,-0.0618
O=C1NC(=O)C2C1C=CC(C(O)c1ccco1)N2Nc1ccccn1 (stereo not given),-0.156,-0.156,-0.0907,-0.0923,0.076,-0.0825,1.08,1.41 (inactive),0.055,0.154
COC(=O)c1c(CC[C@@H](CO)NC(=O)N[C@H](Cn2cc(C3(O)CCCCC3)nn2)C(C)C)oc(C(C)=O)c1C(=O)OC,-0.413,0.945,-0.003,0.815,0.759,0.759,1.07,0.324 (inactive),0.253,-0.0237
NC(=O)N1C(=O)C2C(C1=O)C1C=C(CCCO)C2C(c2cccs2)N1Cc1cccc(OC(F)(F)F)c1 (stereo not given),-0.206,0.118,-0.0715,0.354,0.009,1.03,0.753,-1.02 (inactive),0.0646,-0.0994
COc1ccc(-c2cc3c(c(CCc4ccccc4)n2)[Si](C(C)C)(C(C)C)OC3)cn1,-0.33,0.239,-0.0537,0.0473,0.247,-0.352,0.197,0.943 (inactive),0.21,0.113
N#Cc1ccc(C(O)C2C=CC3C(=O)N(c4ccccc4)C(=O)C3N2Nc2ccccc2)cc1 (stereo not given),0.396,0.0518,0.129,0.77,1.32,1.19,1.08,-0.627 (inactive),0.833,-0.069
CC(c1ccccc1)C(O)C1C=CC2C(=O)N(c3ccccc3)C(=O)C2N1Nc1ccc([N+](=O)[O-])cc1 (stereo not given),-0.263,0.031,-0.0265,0.772,1.62,1.58,1.11,-1.32 (inactive),0.745,-0.166
CC(=O)c1ccc(C(O)C2C=CC3C(=O)N(c4ccccc4)C(=O)C3N2Nc2ccc(C#N)cc2)cc1 (stereo not given),0.0415,0.233,-0.122,-0.0474,0.833,1.5,0.609,-0.0141 (inactive),0.766,-0.0645
O=C1O[C@@H](c2ccccc2)[C@@H](c2ccccc2)N2[C@@H](c3ccccc3OCCO)[C@]3(C(=O)Nc4ccc(C#CCCO)cc43)[C@@H](C(=O)N3CCCCCCC3)[C@H]12,4.01,2.76,1.1,1.47,1.83,2.86,1.35,-3.55 (inactive),3.89,2.64
O=C1O[C@H](c2ccccc2)[C@H](c2ccccc2)N2[C@H]1[C@@H](C(=O)Nc1nc3ccccc3s1)[C@]1(C(=O)Nc3ccc(C#CC4(O)CCCCCC4)cc31)[C@H]2c1ccccc1OCCO,-0.411,0.0728,-0.048,1.05,1.23,0.77,1.07,0.435 (inactive),0.492,-0.0994
C[N+](C)(C)CCCCCCNC(=O)[C@H]1C[C@H]2C(=O)N[C@@H](Cc3ccccc3)C(=O)N2[C@H]1c1ccc(O)cc1,0.18,0.375,-0.0853,0.316,0.224,0.736,1.21,2.26 (inactive),-0.0859,0.0373
O=C(NCC(F)(F)F)[C@@H]1c2ccccc2C(=O)N(Cc2cc(F)cc(C(F)(F)F)c2)[C@H]1c1ccc(CO)cc1,0.148,-0.823,-0.0996,-0.762,-1,-0.381,1.06,-0.0411 (inactive),-0.317,-0.218
Cn1cccc1C(O)C1C=CC2C(=O)NC(=O)C2N1Nc1ccc(Cl)cc1Cl (stereo not given),0.435,0.263,0.167,0.68,1.68,2.04,1.15,0.978 (inactive),1.92,0.107
COc1ccc(CCNC(=O)[C@@H]2c3ccccc3C(=O)N(Cc3cc(C(F)(F)F)cc(C(F)(F)F)c3)[C@H]2c2ccc(CO)cc2)cc1,0.0967,-0.138,-0.123,-0.0803,-0.181,0.568,0.993,-0.188 (inactive),-0.135,-0.236
COCCOC(=O)N1C(=O)[C@@]2(c3cc(C#Cc4ccc(OC)cc4)ccc31)[C@H](c1ccc(O)cc1)N1[C@H](c3ccccc3)[C@H](c3ccccc3)OC(=O)[C@H]1[C@@H]2C(=O)N1CCCCCCC1,2.84,0.746,0.0177,0.178,0.679,0.326,0.341,1.39 (inactive),2.46,2.1

Compound,composite z-score [1],composite z-score [2],composite z-score [3],composite z-score [4],composite z-score [5],composite z-score [6],composite z-score [7],z-score [8],composite z-score [9],composite z-score [10]
COC(=O)Cn1c(C(=O)N(C)C)cc2c1C[C@H]1CN(C(=O)c3ccccc3)[C@@](Cc3ccc(F)cc3)(C(=O)OC)[C@@H]21,0.0501,-0.152,0.154,1.24,1.65,0.88,1.13,-0.438 (inactive),0.114,-0.15
COC(=O)[C@H](Cc1ccccc1)N1CC(/C=C/C2CC2)=C[C@H]1[C@H](O)Cc1ccccc1,-0.284,0.177,-0.104,0.6,0.34,0.821,1.01,-2.56 (inactive),0.101,0.0274
C[C@@H]1ON(c2ccc(C(=O)OC(C)(C)C)cc2)[C@H](c2ccc(O)cc2)[C@H]1C(=O)N1C(=O)OC[C@H]1Cc1ccccc1,-0.521,0.707,-0.109,0.8,1.37,0.803,1.05,0.0087 (inactive),0.236,-0.0645
CC(CO)N1C(=O)[C@@H]2[C@H]3C(=O)OCC=C[C@H]3OC23C=CCN(C(C)(C)C)C(=O)[C@@H]13 (stereo not given in full),-0.279,0.261,-0.128,0.337,-0.175,-0.305,1.51,1.76 (inactive),-0.415,-0.0618
COc1ccc([Si](C)(C)[C@@H]2[C@@H](CC(=O)N3Cc4ccccc4C[C@H]3CO)O[C@]3(C(=O)N(Cc4cccc(N5C(=O)c6cccc7cccc5c67)c4)c4ccccc43)[C@H]2C)cc1,-0.345,0.822,-0.0111,0.659,0.973,0.828,1.04,-1.51 (inactive),0.593,0.0505
[N-]=[N+]=NCc1ccccc1C[C@@]1(C(=O)N2CCOCC2)N=C(c2ccc(OCCCO)cc2)O[C@@H]1c1ccccc1,0.458,0.572,0.0654,1,1.44,1.79,1.1,-4.48 (inactive),0.705,0.0749
CC(CO)N1C(=O)[C@@H]2[C@H]3C(=O)OCC=C[C@H]3OC23C=CCN(CCN2CCOCC2)C(=O)[C@@H]13 (stereo not given in full),-0.979,-0.0708,-0.203,-0.362,-0.256,-0.718,0.284,1.03 (inactive),-0.0558,-0.539
O=C1O[C@H](c2ccccc2)[C@H](c2ccccc2)N2[C@H]1[C@@H](C(=O)Nc1nc3ccccc3s1)[C@]1(C(=O)Nc3ccc(C#CCCO)cc31)[C@H]2c1ccc(O)cc1,-0.309,0.931,-0.0074,1.01,0.947,1.2,1.27,0.912 (inactive),0.652,-0.0581
CN1C(=O)C2C=CC(C(O)COCc3ccccc3)N(N(c3ccccc3)c3ccccc3)C2C1=O (stereo not given),0.0199,-0.177,0.0472,0.631,1.55,1.29,1.03,0.0958 (inactive),1.1,-0.0563
C=C(C)c1cc2c(c(CCCCCC)n1)[Si](C(C)C)(C(C)C)OC2,-0.392,-1.42,-0.157,-1.05,-1.03,-0.792,-1.02,-0.647 (inactive),-0.437,0.0201
CCCCCCCCCCC(O)C1C=CC2C(=O)N(C)C(=O)C2N1Nc1ccc([N+](=O)[O-])cc1[N+](=O)[O-] (stereo not given),-0.222,-0.254,0.0772,0.131,1.55,1.12,0.975,0.262 (inactive),0.839,-0.0994
CC(C)C(=C=CC[C@H](O)c1ccc(OCCO)cc1)C[C@H](O)c1ccccn1,-0.331,-0.0844,-0.129,0.679,-0.0686,0.243,1.28,-0.0915 (inactive),-0.249,-0.0618
COc1ccc(CCNC(=O)[C@@]2(Sc3ccc(C)cc3)CC(=O)N(C3Cc4ccccc4C3)[C@@H]2c2ccc(CO)cc2)cc1,0.183,0.737,0.153,-0.0334,1.43,0.591,1.29,-3.33 (inactive),0.384,0.866
COC(=O)[C@@]1(Cc2ccc(OC)cc2)[C@H]2c3cc(C(=O)N4CCCC4)n(Cc4c(-c5ccccc5)noc4C)c3C[C@H]2CN1C(=O)c1ccccc1,0.194,0.245,0.336,0.812,1.71,1.31,1.25,0.44 (inactive),1.73,1.79
COc1ccccc1CN1C(=O)c2ccccc2[C@@]2(Cc3ccccc3N(CC(F)(F)F)C2=O)[C@@H]1c1ccc(CO)cc1,-0.951,0.252,-0.226,-0.244,0.166,-0.226,0.778,-3.55 (inactive),-0.29,-0.403
C=C(/C(=C/C[C@H](OC(=O)c1ccncc1)c1ccc(CO)o1)c1cc(C(=O)OC)ccc1OC)C(C)C,-0.259,0.816,-0.0097,1.08,0.238,0.928,1.23,-0.918 (inactive),0.201,0.113
